HP1b chromo inh: blocks HP1-beta chromodomain binding to methylated histone tails | P83916 | AlphaScreen HP1-beta / biotin-H3K9me3 peptide binding | Potency, µM (series often up to 114 µM), actives largely listed as inhibitors | 390,000 compounds, 0.56% hits; also: nearly all actives have a fitted effect of over 70% in size
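AlphaScreen: HP1-beta (50 nM) preformed 30 min with biotin-H3(1-18)K9me3 peptide (50 nM) in PBS pH 7.4, 0.01% Tween-20. Compound added for 30 min at RT, then streptavidin donor/nickel chelate acceptor beads (10 ug/mL) for 30 min.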
G9a inh: G9a (human) methyltransferase inhibition; Potency, µM (top dose mostly 102 µM), hits mostly inhibitors; Q96KQ7; G9a H3K9 monomethylation, AlphaScreen, 2 h; 350,000 compounds, 8.8% hits; also: nearly all actives have a fitted effect of over 75% in size
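Compounds were preincubated with 20 nM G9a for 15 min, after which biotinylated H3K9 peptide (500 nM) and SAM (20 uM) started a 2 h room-temperature reaction. Monomethylated product was quantified by antibody-based AlphaScreen chemiluminescence.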
BAZ2B block: inhibitors of human BAZ2B bromodomain | AlphaScreen BAZ2B-H3K14Ac peptide displacement | Potency, µM (titrated, usually from 114 µM), actives largely listed as inhibitors | 360,000 compounds, 4.4% hits | AID 504333; also: nearly all actives have a fitted effect of over 60% in size
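AlphaScreen luminescence quantifies BAZ2B engagement of H3K14Ac peptide; the protein and biotinylated peptide are both at 50 nM final, buffer PBS pH 7.4 with 0.01% Tween-20, all steps at room temperature.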
PI5P4Ka inh: blocks human PI5P4K alpha kinase activity | P48426 | PI5P4Kalpha enzyme, ADP-Glo luminescence, 60 min; stronger effect = lower value | max response, % | 330,000 compounds, 1.2% hits; active = max response of -50% or lower; inconclusive = between -30% and -50%; inactive = -30% or higher; also: value at the top dose of about 77 µM
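Luminescence from ADP-Glo served as readout of PI5P4Kalpha activity in a qHTS format. Reaction: enzyme, substrate, compound, ATP at 5 microM final, 60 min at RT.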
PLK1 PBD inh: PLK1 (human) polo-box domain binding inhibition; P53350; Plk1 PBD binding of FITC phosphopeptide, fluorescence polarization; Potency, µM, actives largely listed as inhibitors; 360,000 compounds, 2.8% hits; also: series mostly up to about 57 µM; nearly all actives have a fitted effect of over 65% in size
JMJD2A Tudor: inhibitors of human JMJD2A Tudor domain; O75164; AlphaScreen JMJD2A-Tudor / H3K4me3 peptide binding; Potency, µM (top dose mostly 114 µM), actives largely listed as inhibitors; 390,000 compounds, 4.4% hits; AID 504339; also: nearly all actives have a fitted effect of over 50% in size
Of the large screens only hits and unclear results are named; the others gave an inactive call. This is a sample that favours compounds with a hit; in the whole collection about 12% have one here. Unless noted, calls follow the shape of the dose curve; as a rule, active = well fitted curve in the direction sought with a large enough effect; inconclusive = small, poorly fitted or top-dose-only effect, or another doubt; inactive = no such curve, though single readings can be large; an effect the other way counts as inactive or inconclusive.

CCc1ccc2nc(N(CCCN(C)C)C(=O)c3ccc(S(=O)(=O)N4CCCC4)cc3)sc2c1	G9a inh 50.1µM
NS(=O)(=O)c1ccc(NC(=O)CSc2nnc(NC3CC3)s2)cc1	HP1b chromo inh inconclusive, G9a inh 44.7µM, BAZ2B block inconclusive, PI5P4Ka inh inconclusive, JMJD2A Tudor inconclusive
N#Cc1nc(-c2ccccc2Cl)oc1N1CCCCC1	HP1b chromo inh inconclusive, G9a inh 35µM, BAZ2B block 22µM, JMJD2A Tudor inconclusive
C=CCn1c(/N=C/c2ccc(N(C)C)cc2)nc2ccccc21	G9a inh 44.7µM, BAZ2B block inconclusive, JMJD2A Tudor inconclusive (no result: PI5P4Ka inh)
CCc1nc(-c2ccccc2)c2ccccn12	G9a inh 16µM (no result: BAZ2B block)
Cn1cc(Br)c(C(=O)NC(=S)Nc2ccc(S(N)(=O)=O)cc2)n1	G9a inh 45µM, PLK1 PBD inh inconclusive
COc1ccc(C(C)=O)cc1COC(=O)c1ccc(S(=O)(=O)N(C)C)cc1	BAZ2B block inconclusive
Cc1cccc(NC(=O)c2cnc3n(c2=O)CCS3)c1	none (no result: PI5P4Ka inh)
COc1ccc(C2C(C(=O)c3cccs3)=C(O)C(=O)N2c2nnc(C)s2)cc1OC (configuration not stated)	G9a inh inconclusive, BAZ2B block 50µM, PLK1 PBD inh inconclusive, JMJD2A Tudor 79µM (no result: PI5P4Ka inh)
Cc1cccc(C)c1NC(=O)C(C1CC1)n1c(=O)c(-c2ccco2)nc2ccccc21 (configuration not stated)	PI5P4Ka inh inconclusive (no result: HP1b chromo inh, G9a inh, BAZ2B block, JMJD2A Tudor)
COc1cccc(/C=C/C(=O)OCC(=O)NCCNC(=O)COC(=O)/C=C/c2cccc(OC)c2)c1	none
CC1Cc2cc(S(=O)(=O)CCC(=O)Nc3ccc(OC(F)(F)F)cc3)ccc2N1C(=O)C1CC1 (configuration not stated)	none (no result: PI5P4Ka inh, PLK1 PBD inh)
O=c1/c(=C\c2cc([N+](=O)[O-])cc([N+](=O)[O-])c2O)sc2nc3ccccc3n12	HP1b chromo inh inconclusive, G9a inh 6.3µM, BAZ2B block 50µM, PI5P4Ka inh -95, PLK1 PBD inh inconclusive, JMJD2A Tudor 20µM
O=C(O)CC(CC(=O)N1CCN(C(=O)c2ccco2)CC1)c1ccccc1 (configuration not stated)	none
CC(=O)c1cccc(NC(=S)NC(=O)Cc2ccccc2)c1	G9a inh 22µM, BAZ2B block inconclusive
CC1CCc2sc(C(=O)NNS(=O)(=O)c3ccc(F)c(F)c3F)cc2C1 (configuration not stated)	none
CC1C(=O)N2CCCc3cc(NC(=O)C(=O)NCCc4ccccc4)cc1c32 (configuration not stated)	none
CCc1ccc(S(=O)(=O)c2nnn3c2nc(N2CCOCC2)c2sccc23)cc1	HP1b chromo inh inconclusive, BAZ2B block inconclusive (no result: PI5P4Ka inh, PLK1 PBD inh)
CC(C#N)(CCc1ccccn1)CCc1ccccn1	none (no result: G9a inh, BAZ2B block)
CN(C)c1ccc(CNC(=O)c2cc(S(=O)(=O)N3CCCC3)cn2C)cc1	BAZ2B block inconclusive, JMJD2A Tudor inconclusive (no result: G9a inh)
Cc1ccc(/C=N/N=C/c2ccc(C)cc2)cc1	HP1b chromo inh inconclusive, PLK1 PBD inh 21µM
O=C(c1ccc(CS(=O)c2cccc(Cl)c2)o1)N1CCN(C2CCCCC2)CC1 (configuration not stated)	G9a inh inconclusive
O=C(NCc1ccccc1Cl)[C@H]1CCCN1C(=O)[C@H]1CCCN1C(=O)c1cccs1	none (no result: HP1b chromo inh, G9a inh, BAZ2B block, JMJD2A Tudor)
CCOC(=O)c1c(CSc2ccccc2)n(C)c2cc(Br)c(O)c(CN(C)C)c12	HP1b chromo inh inconclusive, G9a inh 39.8µM, BAZ2B block inconclusive, JMJD2A Tudor inconclusive
COC(=O)C1CCN(S(=O)(=O)Cc2ccccc2Cl)CC1	none
Cc1ccccc1C(=O)N1CCC(C(=O)Nc2ccccc2Cl)CC1	none
O=C(NCCCn1ccnc1)/C(=C/c1ccc(Cl)cc1)NC(=O)c1ccccc1	BAZ2B block 50µM
Nc1cc(=O)[nH]c(SCC(=O)Nc2nc3ccc([N+](=O)[O-])cc3s2)n1	G9a inh 40µM, BAZ2B block inconclusive (no result: HP1b chromo inh, PI5P4Ka inh, PLK1 PBD inh, JMJD2A Tudor)
O=C(CSc1nc2ccc(Nc3nc(N4CCOCC4)nc(N4CCOCC4)n3)cc2s1)Nc1ccccc1F	none
Cc1nnc(N(Cc2ccco2)C(=O)c2cccc(C#N)c2)s1	PLK1 PBD inh 30µM
Cc1ccc(/C=C/C(=O)OCC(=O)c2ccc3c(c2)NC(=O)CO3)o1	none (no result: G9a inh, BAZ2B block)
CCOc1ccc(NCc2cccn2-c2nnc(N3CCC(C(=O)NCCCN4CC(C)CC(C)C4)CC3)s2)cc1 (configuration not stated)	HP1b chromo inh inconclusive, G9a inh 45µM, BAZ2B block inconclusive, JMJD2A Tudor 40µM
O=C(O)c1ccc(N/N=C/C2=Cc3ccccc3OC2)cc1	G9a inh 50µM, PLK1 PBD inh 24µM
CC(C)(C)NC(=O)C(=O)NNC(=O)c1ccccc1Br	G9a inh 22µM, BAZ2B block inconclusive
COc1ccc(CN2C(=O)c3cccnc3C2=O)cc1S(=O)(=O)N1CCCCC1	BAZ2B block inconclusive

Screening data: PubChem BioAssay, National Center for Advancing Translational Sciences (NCATS)
